Assay results from PubChem BioAssay AID720706 (Broad Institute, 2013).
About 5,500 (1.6%) of roughly 350,000 compounds were called active.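 How the source made its calls: active means significant combined selectivity score with lowered wild-type GFP, culture density cut under 30%, mutant RFP and density less affected; inactive means any of these conditions unmet.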 What follows is part of a selection rich in actives, with near analogues and random picks from the rest.

Assay: GFP drop in mixed WT/humanized-ribosome E. coli culture – GFP/RFP fluorescence, OD600, single point, bacterial rRNA inhibitor project, primary screen (AID 720706)
Conditions: E. coli WT GFP vs humanized-ribosome RFP mutants, 24 h; GFP signal change (wild-type ribosome): stronger effect = lower value, DMSO median 0, no signal -100; OD600 change: measured here: OD600 growth, DMSO median 0, no signal -100; RFP signal change: measured here: RFP humanized mutant strains, DMSO median 0, no signal -100, concentration not given here

SMILES	GFP signal change (wild-type ribosome)	OD600 change [%]	RFP signal change [%]
CO[C@@H]1CN(C)C(=O)c2ccc(NC(=O)Nc3cc(F)ccc3F)cc2OC[C@@H](C)N(C)C[C@@H]1C	-5.36% (inactive)	-19.5	0.48
CC1CN(c2nc(Nc3ccccc3)nc(N)c2[N+](=O)[O-])CC(C)O1 (stereo unspecified)	-35.4% (inactive)	-33.8	-0.525
CO[C@@H]1CN(C)C(=O)c2cc(NC(=O)C3CC3)ccc2OC[C@@H](C)N(C(=O)NC(C)C)C[C@@H]1C	2.5% (inactive)	1.51	-0.768
COc1cccc(C(NC(C)=O)c2nc(-c3ccccc3OC)cs2)c1 (stereo unspecified)	-17.2% (active)	-5.72	3.69
CCNC(=O)[C@H]1[C@H](CO)[C@H]2Cn3c(ccc(C4=CCCC4)c3=O)[C@@H]1N2S(=O)(=O)c1cn(C)cn1	2.88% (inactive)	2.51	-2.3
COc1ccccc1C(=O)NCCC(=O)NCC(c1ccco1)N1CCCCC1 (stereo unspecified)	3.93% (inactive)	11.1	2.81
C[C@@H]1CN([C@H](C)CO)C(=O)c2cc(-c3ccncc3)cnc2O[C@H]1CN(C)C	-0.119% (inactive)	3.91	0.159
CN(c1ccccc1)S(=O)(=O)c1ccc(C(=O)NCCc2ccccc2)cc1	-12.7% (inactive)	-28.7	-1.12
CC(O)c1ccc(OCCN(C)c2ccccn2)cc1 (stereo unspecified)	7.56% (inactive)	9.08	-0.281
COCCNc1nc(-c2ccccc2)nc2c1oc1ccccc12	-38% (inactive)	-50.5	-2.59
CCOc1ccc(N2C(=O)Nc3ccccc3C2(O)C(=O)NCc2ccco2)cc1 (stereo unspecified)	2.27% (inactive)	2.6	0.0175
CN(O)C(=S)c1ccccc1	-58% (inactive)	-75.2	-15
Cc1[nH]c2ccccc2c1SCC(=O)Nc1nccs1	-21.9% (active)	-16.9	-2.17
COCCNc1nc(NCc2ccc(NC(C)=O)cc2)c2sccc2n1	31.4% (inactive)	15.7	6.28
CCC(=O)N1CC(=O)N2[C@H](CO)[C@@H](c3ccc(-c4ccc(C(=O)N(C)C)cc4)cc3)[C@H]2C1	4.58% (inactive)	2.18	-2.34
CCCNC(=O)N1[C@H](CO)[C@@H](c2ccc(-c3ccc(C(=O)N(C)C)cc3)cc2)[C@@H]1C#N	6.87% (inactive)	16.3	-2.83
CN(c1cccc(NC(=O)c2ccc(CN3CCc4ccccc4C3)cc2)c1)S(C)(=O)=O	-21.5% (active)	-11.3	-3.92
O=C1CN(Cc2ccccc2)C[C@H]2[C@H](c3ccc(-c4ccccc4)cc3)[C@@H](CO)N12	4.87% (inactive)	-18	11.1
CNC[C@H]1OCCCC[C@H](C)Oc2ccc(NS(=O)(=O)c3ccc(Cl)cc3)cc2C(=O)N([C@@H](C)CO)C[C@@H]1C	3.9% (inactive)	3.87	0.215
O=C(c1ccncc1)N1CC(=O)N2[C@H](C1)[C@@H](c1ccc(C#CCC3CCCC3)cc1)[C@@H]2CO	-32.1% (inactive)	-56.8	7.12
C[C@@H]1CN([C@H](C)CO)C(=O)c2cc(C#CC3CC3)cnc2O[C@H]1CN(C)C(=O)CC1CC1	0.803% (inactive)	4.53	-4.43

SMILES	GFP signal change (wild-type ribosome)	OD600 change [%]	RFP signal change [%]
CN1CCN(CCNC(=O)Nc2ccc([N+](=O)[O-])cc2)CC1	3.04% (inactive)	-6.09	-2.6
CC(=O)Nc1ccc(OC(=O)COc2ccc(Br)cc2)cc1	18.1% (inactive)	16.8	1.93
C[C@@H]1CN([C@@H](C)CO)S(=O)(=O)c2ccc(-c3ccncc3)cc2O[C@@H]1CN(C)C(=O)C1CCC1	-1.91% (inactive)	0.625	-1.44
Cc1cc(=O)[nH]c(N/N=C/c2c(C)nn(-c3ccccc3Cl)c2Cl)n1	-2.91% (inactive)	6.48	-1.95
CN(C(=O)CN1C(=O)/C(=C/c2ccc(Cl)cc2)SC1=S)C1CCS(=O)(=O)C1 (stereo unspecified)	15.8% (inactive)	11	0.337
CC(C)C[C@H](NC(=O)N1CCn2c1nc1ccccc12)C(=O)NC1CC1	0.495% (inactive)	2.23	-1.23
CC(C)NC(=O)N1CCCCN2[C@@H](CO)[C@@H](c3ccc(C#C[C@@H](C)O)cc3)[C@@H]2C1	5.76% (inactive)	13.1	-1.96
COCC#Cc1ccc2c(c1)O[C@H](CN(C)Cc1ccc3c(c1)OCO3)[C@H](C)CN([C@H](C)CO)S2(=O)=O	-2.4% (inactive)	-9.34	-0.135
C[C@H](CO)N1C[C@H](C)[C@@H](CN(C)C(=O)c2ccncc2)Oc2cc(C3=CCCCC3)ccc2S1(=O)=O	-1.29% (inactive)	-9.47	-3.74
COc1ccc2c3c(n(C)c2c1)[C@H](CO)N(Cc1ccccc1)CC31CCN(C)CC1	0.784% (inactive)	7.81	2.48
COc1cccc(NS(=O)(=O)c2ccc(-c3coc(C)n3)cc2)c1	-28.4% (active)	-10.5	9.54
COc1ccc([C@@H]2C/C=C\C[C@@H](c3ccc4c(c3)OCO4)NC(=O)CCC(=O)N2)c(OC)c1	-4.75% (inactive)	-1.11	0.958
CC(NC(=O)Nc1ccc2c(c1)OCO2)c1ccncc1 (stereo unspecified)	13.1% (inactive)	4.68	1.46
COc1ccc(SSc2ccc(OC)cc2C(=O)O)c(C(=O)O)c1	11.9% (inactive)	11.8	-2.19
Cc1noc(C)c1NC(=O)Nc1ccc2c(c1)C(=O)N([C@H](C)CO)C[C@@H](C)[C@H](CN(C)Cc1ccncc1)O2	0.165% (inactive)	5.53	-0.035
C[C@H](CO)N1C[C@H](C)[C@@H](CN(C)S(C)(=O)=O)Oc2ccc(NC(=O)Nc3ccc4c(c3)OCO4)cc2CC1=O	-0.075% (inactive)	5.52	1.12
C[C@@H]1CN([C@@H](C)CO)S(=O)(=O)c2ccc(/C=C/c3ccccc3)cc2O[C@@H]1CN(C)C(=O)Nc1cc(F)ccc1F	-1.81% (inactive)	7.09	-0.095
O=[N+]([O-])c1cc(Br)c(O)c(/C=N/Nc2nc3ccccc3s2)c1	-26.6% (active)	-18.1	3.75
CCC(=O)N1CC2(CN(Cc3cccnc3)C2)c2c(n(C)c3cc(OC)ccc23)[C@@H]1CO	1.02% (inactive)	-2.19	-2.12
CC1CCN(C(=S)NC(=O)c2ccccc2Br)CC1	6.21% (inactive)	4.62	-0.105
O=C(NCCS(=O)(=O)N1CCN(c2ccccc2)CC1)c1cc(=O)c2ccccc2o1	1.78% (inactive)	2.38	-0.491

SMILES	GFP signal change (wild-type ribosome)	OD600 change [%]	RFP signal change [%]
FC(F)Oc1ccc(NC(=S)NCc2ccco2)cc1Cl	-29.1% (active)	-8.22	5.68
CCOC(=O)C1(CCOc2ccccc2)CCN(Cc2ccc(C#CCCO)cc2)CC1	2.81% (inactive)	-4.44	-0.935
O=C(NCc1ccccc1)c1cccc(NC(=O)C2CCCCC2)c1	-29.5% (active)	-22.2	-7.71
COc1ccc(/C(C)=N/NC(=O)CCC(=O)Nc2ccc(Cl)cc2Cl)c(OC)c1	-6.41% (inactive)	-4.28	3.43
COc1ccc(C#Cc2ccc([C@@H]3[C@H](CO)N4C(=O)CN(C(C)=O)C[C@@H]34)cc2)cc1	-2.96% (inactive)	-13.2	-2.12
Cc1cc(NC(=O)c2cc3ccccc3o2)no1	-2.45% (inactive)	5.97	7.13
Cc1ccccc1-n1nc(SCC(=O)O)sc1=S	-0.028% (inactive)	2.15	5.05
COc1cccc(CCNC(=O)c2cccc(NC(=O)C3=C(C)OCCS3)c2)c1	-25.3% (inactive)	-16.5	-2.22
O=C(/C=C/c1ccc(Cl)c([N+](=O)[O-])c1)c1ccc(O)cc1	-26.1% (active)	-2.69	9.14
C[C@@H]1CN([C@H](C)CO)S(=O)(=O)c2ccc(C#CC(C)(C)O)cc2O[C@@H]1CN(C)Cc1ccccc1	1.3% (inactive)	-3.23	-1.75
Cc1noc(C)c1NC(=O)N(C)C[C@@H]1Oc2ccc(NC(=O)Nc3ccc(F)cc3)cc2C(=O)N([C@H](C)CO)C[C@@H]1C	1.48% (inactive)	1.88	-0.103
CCNC(=O)[C@@H]1[C@@H](CO)[C@@H]2Cn3c(ccc(C4=CCCCC4)c3=O)[C@@H]2N1Cc1ccccc1F	1.16% (inactive)	-2.39	5.54
Nc1ccc(N=Nc2ccccc2Cl)c(N)n1	-31.4% (active)	-18.6	-5.26
COc1ccc2c3c(n(C)c2c1)[C@@H](CO)N(C)CC31CN(S(=O)(=O)c2cccs2)C1	0.733% (inactive)	-9.82	-0.435
CN(Cc1ccccc1F)C[C@H]1[C@@H](c2ccccc2)[C@@H](CO)N1S(C)(=O)=O	-3.23% (inactive)	-1.8	-1.06
CCS(=O)(=O)Nc1ccc2c(c1)C(=O)N(C)[C@@H]1CC[C@H](CC(=O)N3CCCCC3)O[C@@H]1CO2	-0.591% (inactive)	-4.1	-3.67
COCCNC(=O)/C(C#N)=C/c1nc(N(C)C)n(-c2ccc(F)cc2)c1Cl	23.8% (inactive)	16.1	2.57
C[C@@H]1CN([C@H](C)CO)C(=O)c2cc(-c3cncnc3)cnc2O[C@@H]1CN(C)Cc1ccc(Oc2ccccc2)cc1	1.64% (inactive)	8.99	0.949
O=[N+]([O-])c1ccccc1NCc1ccccc1Cl	-29.2% (active)	-20.4	-10.2
Cc1cc(C)cc(NC(=O)c2cccc(NC(=O)C3C4CC5OC(=O)C3C5C4)c2)c1 (stereo unspecified)	-21.2% (active)	-14.4	6.04
